Entries with a potency or affinity are not part of this list. Activity calls are given as the source filed them. How the calls were made is not given here.

A short description of the assay: cytotoxicity in HEK293 cells, dose response, cytotoxicity control, cell-based, plate reader, cherry-pick (AID 651899).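 Further: cells exposed to compound for 48 hours.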 The conditions noted are these: series mostly up to 26 µM.
`CC(=O)c1ccc(C(=O)N2CCCC(C(=O)c3ccc(Cl)cc3)C2)s1` (stereo unspecified): the compound was classed as inactive.
Regarding `O=C(Nc1cccnc1)c1ccc(N2CCCC2)c([N+](=O)[O-])c1`, the outcome was inactive.
For `O=C(Nc1cccnc1)c1cc2nc(C3CC3)cc(C(F)(F)F)n2n1`, the result was inactive.
As for `O=C(CN1C(=O)/C(=C/c2cccc(Br)c2)SC1=S)Nc1cccnc1`, the outcome was inactive.
Consider `Cc1cc(C)n(-c2ccc(C(=O)Nc3ccc4c(c3)OCO4)cc2)n1`, for which the result was inactive.
`Cc1ccc(Cc2c(C)nc3nc(SCC(=O)NCCCN4CCCCC4)nn3c2C)cc1`: the compound was called inactive.
The value for `O=C(C1CCOCC1)N1CC[C@@H]2[C@H](CO)Nc3ccc(Br)cc3[C@@H]21` was “inactive”.
As for `COc1ccc(NC2CCCN(C(=O)c3ccc(C(C)=O)s3)C2)cc1` (stereo unspecified), the call was inactive.
Turning to `O=C(CSc1nc2ccccc2c(=O)n1-c1ccccc1)N1CCN(CCO)CC1`, the outcome was inactive.
The value for `Cc1nc2sc(C(c3ccc(Cl)cc3)N3CCN(c4ccccc4F)CC3)c(O)n2n1` (stereo unspecified) was “inactive”; that for `COc1ccc(C(=O)C2CCCN(C(=O)c3ccc(C(C)=O)s3)C2)c(C)c1` (stereo unspecified) was “inactive”; that for `O=C(c1ccncc1)N1CC[C@H]2[C@H](CO)Nc3ccc(Br)cc3[C@H]21` was “inactive”.
For `COc1ccc(CCNC(=O)c2cnc3n(c2=O)CCS3)cc1OC`, the call was inactive.
In the case of `O=C(c1ccc(Br)s1)N1CCN(Cc2ccc3c(c2)OCO3)CC1`, the outcome was inactive.
The value for `C=CCn1c(SCc2c(C(=O)OC)sc(N)c2C(=O)OC)nnc1-c1ccc(Br)cc1` was “inactive”; that for `COc1ccc(NC(=O)c2ccc(S(=O)(=O)N(C)C)cc2)cc1OC` was “inactive”.
As for `O=C(Nc1cccnc1)c1ccc(N2CCOCC2)c([N+](=O)[O-])c1`, the compound was classed as inactive.
For the compound `COc1ccc(-c2nc3ccc(Cl)cn3c2Cc2ccccc2)cc1OC`, the outcome was inactive.
With `CCCCN1C(=O)c2ccc(C(=O)Nc3cccnc3)cc2C1=O`, the result was inactive.
As to `CCCOc1ccc2c3c(c(=O)oc2c1OCCC)CCC3`, the compound was called inactive.
Consider `CC(=O)c1ccc(N2CCN(C(=O)c3ccc(Br)cc3)CC2)c(F)c1`, for which the outcome was inactive.
`CC(Oc1cc2oc(=O)c3c(c2cc1Cl)CCC3)C(=O)NCc1cccnc1` (stereo unspecified): the result was inactive.
Turning to `CN1c2ccc(-c3cccc(F)c3)cc2[C@H]2[C@H](CCN2C(=O)C2CC2)[C@H]1CO`, the call was inactive.
In the case of `Cc1nnc(N2CCC(C(=O)N3CCCCC3)CC2)c2nn(-c3ccc(Cl)cc3)c(C)c12`, the outcome was inactive.
For the compound `CC(=O)c1ccc(C(=O)NC2CCCN(Cc3ccccc3F)C2)s1` (stereo unspecified), the result was inactive.
`CC(=O)OCC(=O)[C@@]1(OC(C)=O)[C@@H](C)C[C@H]2[C@@H]3C[C@H](F)C4=CC(=O)C=C[C@]4(C)[C@@]3(F)[C@@H](O)C[C@@]21C`: the result was inactive.
On to `O=C(Nc1ccc(F)c(F)c1)c1ccc(-n2cncn2)c([N+](=O)[O-])c1`, for which the call was inactive.
With `CCCOC(=O)c1cccc(NC(=O)c2cccnc2)c1` the entry was “inactive”; with `Cc1nn(CCC(=O)O)c2nc(-c3cccnc3)cc(C(F)(F)F)c12`, “inactive”.
Consider `CCOC(=O)C1(CCc2ccccc2)CCN(C(=O)CN2CCOC2=O)CC1`, for which the compound was classed as inactive.
Turning to `COc1ccc(NC(=O)c2ccc(Cl)nc2)cc1S(=O)(=O)N1CCOCC1`, the call was inactive.
Regarding `Clc1ccc(CSc2nnc(-c3cccnc3)o2)cc1`, the result was inactive.
For `O=C(N[C@@H]1CC[C@H](CCn2cc(-c3cccnc3)nn2)O[C@@H]1CO)c1ccccc1F`, the call was inactive.
In the case of `Cc1cc(C(=O)NC2CC(C)(C)Cc3c2cnn3-c2cccc(F)c2)nn1C` (stereo unspecified), the compound was classed as inactive.
Regarding `COC(=O)C[C@@H]1C[C@@H]2c3cc(NC(=O)c4cccnc4)ccc3O[C@@H]2[C@@H](CO)O1`, the compound was classed as inactive.
With `CS(=O)(=O)N1[C@H](C(=O)NCc2ccncc2)[C@@H](CO)[C@@H]2Cn3c(ccc(C4=CCCCC4)c3=O)[C@@H]21`, the compound was called inactive.

Source of the values: PubChem BioAssay AID651899 (Broad Institute, 2012).
